Measurements reported in ChEMBL document CHEMBL3988442, “University of Dundee, Small-Polar-MMV Screening Library” (2021).
About 950 (1.4%) of roughly 69,000 compounds showed an effect of 50% or more. The full list was thinned out, with strong results kept by preference.

Each compound was assayed on Mycobacterium tuberculosis (assay: Cornell M. t heat shock assay; further: in the data most compounds retested in dose-response had high values).
Assay type: functional, organism-based
Set-up: dose or concentration left out as unconfirmed

Compound	Percent Effect [%]
CC(=O)c1ccc(Nc2nc(N)nc3c2nc(C)n3C)cc1	10.63
CC(NC(=O)Nc1nccs1)C(=O)NC1CCCC1 (stereo not given)	1.171
CC(Cn1cccn1)NCc1csc(COc2ccccc2)n1 (stereo not given)	96.83
CCN1CCN(C(=O)Cn2nc(C(F)(F)F)c(Br)c2C2CC2)CC1	-4.049
CCCNc1cc(-c2c[nH]nc2C2CCN(C(=O)C3CCC3)C2)ccn1 (stereo not given)	-8.816
Cc1ccc(O)c(CN(CCCn2ccnc2)Cc2ccc(C)s2)c1.O=C(O)CC(O)(CC(=O)O)C(=O)O	105.6
CC1(C)Cc2cc(-c3cncn3CCNC3CCS(=O)(=O)C3)ccc2O1.Cl (stereo not given)	8.949
CC(C)CNc1nc(C(=O)/N=c2\[nH]nc(C(C)(C)C)s2)cs1	29.68
COCCN1CCN(CCCS(C)(=O)=O)CC1C (stereo not given)	-16.37
Cc1noc(C)c1CN1C[C@@H]2COC[C@@H](C(=O)N3CCCCO3)[C@@H]2C1.O=C(O)C(F)(F)F	-3.514
COCCC(=O)N1CCC(c2cc(O)n(C)n2)C1 (stereo not given)	9.695
CCOCC1CN(Cc2ccc(F)cc2)Cc2nn(C)cc21.O=C(O)C(F)(F)F (stereo not given)	-29.18
CC(C)c1cc2c(s1)NC(c1ccccn1)NC2=O (stereo not given)	100.6
CN(Cc1noc(C2CC2)n1)C1CCN(CCc2cnn(C)c2)C1 (stereo not given)	-5.5
Cc1nc(N2CCCC2)nc2c1CCN(Cc1ccoc1)CC2.O=C(O)C(F)(F)F	64.12
O=C(N1CCCC1)N1CC[C@H]2[C@H]1CCN2c1ncccn1.O=C(O)C(F)(F)F	-10.67
CN1CCN(Cc2cccnc2)C(=O)C12CCN(Cc1ccco1)CC2.O=C(O)C(F)(F)F.O=C(O)C(F)(F)F.O=C(O)C(F)(F)F	5.064
Cc1csc(NC(=O)Cn2nc(C)ccc2=O)n1	-1.06
Cn1ccnc1-c1nc(NC2CCCC2)ncc1-c1cccc(F)c1	85.28
Cc1cc(C(=O)N2CC[C@]3(C[C@@H](OCc4ccccn4)CO3)C2)c(C)o1.O=C(O)C(F)(F)F	38.17

Compound	Percent Effect [%]
CCN1CCC(c2nc3ccc(NC4CCC4)cn3n2)CC1.O=C(O)C(F)(F)F	28.46
Cc1ccc(CN2CCn3c(COc4cccnc4)cnc3C2C)o1.O=C(O)C(F)(F)F.O=C(O)C(F)(F)F (stereo not given)	17.82
CCc1ocnc1C(=O)N1CCOC(CCCC(C)C)C1 (stereo not given)	2.233
CN1[C@H]2CC[C@@H]1CN(c1nc(-c3ccncc3)nc3c1cnn3C)CC2	-0.0303
CNC(=O)C1(C)CN(Cc2cn(C)c3ccc(F)cc23)CCO1 (stereo not given)	39.76
Cc1nc2cc(=O)[nH]n2c(C)c1CC(=O)NC(C)C	-0.1861
COc1cc(C(=O)Nc2c(C)noc2C)ccc1C	-2.052
Cc1nc(C)n(CC2CCCN(c3ncnc4ccsc34)C2)n1 (stereo not given)	56.12
Cc1c(NC(=O)c2cccc(Br)c2)c(C(=O)N(C)C)nn1C	-8.879
Cc1nc(CCN)cc(N2CCC(O)(c3ccc(Cl)cc3)CC2)n1	-16.16
Cc1noc([C@@H]2C[C@H]3OCC[C@H]3N(S(=O)(=O)c3cccnc3)C2)n1.O=C(O)C(F)(F)F	-33.58
COCC(=O)N1CC[C@H]2C[C@H](C)O[C@@H]2C1	3.806
Cc1cc2c(=O)n3c(nc2s1)CCN(Cc1cnc(C)n1C)CC3.Cl	0.614
O=C(O)C(F)(F)F.O[C@@H]1CCN(CC2CC2)[C@H]1Cc1ccccc1	-16.02
O=C(Nc1nccs1)C1CCCN1Cc1ccccn1 (stereo not given)	103.1
COCCN1CCc2ncnc(NC(C)C)c2CC1.O=C(O)C(F)(F)F	-1.499
CCN(CC)c1ncc(CNC2CCc3ncnn3C2)s1 (stereo not given)	0.07548
Cc1ccc(C)c(NC(=O)C(C)N2CCCN(c3nccs3)CC2)c1 (stereo not given)	26
Cl.NCC1CCC(c2c(C(=O)NCCO)sc3ccccc23)CC1 (stereo not given)	85.23
O=C1CCCC2=C1C(c1ccccc1Cl)Nc1nonc1N2 (stereo not given)	3.129

Compound	Percent Effect [%]
CSc1ccc(CNC2CCN(CCc3ccncc3)CC2)cc1	5.943
Cc1nc(CN2CCOCC3(CCN(c4ncccn4)CC3)C2)cs1.O=C(O)C(F)(F)F	-11.45
CC(C)(C)CN1CC(O)CN(C(=O)c2cccc(C(F)(F)F)c2)CC1=O (stereo not given)	51.48
Cn1cc(CN2CCC[C@]3(C[C@H](Oc4ncccc4F)CO3)C2)cn1.O=C(O)C(F)(F)F.O=C(O)C(F)(F)F	15.03
Cc1c(-c2cc(C(F)(F)F)nc(N3CCC(N)CC3)n2)cnn1C	-8.82
CN1CCOCC12CCN(C(=O)C1CCC1)CC2.O=C(O)C(F)(F)F	6.181
CCc1onc(C)c1C(=O)N1CCC(c2cc3ncccc3cn2)CC1	13.11
CCOC(=O)NCc1nn(CCN2CCCC2)c(=O)c2ccccc12	74.86
CC(C)c1nn(C)c(Cl)c1CNCc1ccc2c(c1)OCO2.Cl	15.25
CN(C)C(=O)CN1C(=O)CCC12CCN(Cc1ccsc1)CC2.O=C(O)C(F)(F)F	-0.1041
CS(=O)(=O)N1CCN(C(=O)CCC2CCCO2)CC1 (stereo not given)	9.25
N#CC1CCCN(c2nc(-c3ccccc3)nc3c2CCNCC3)C1 (stereo not given)	-9.181
Fc1ccc2[nH]c(C3CCCN3CCCn3cccn3)nc2c1 (stereo not given)	-23.88
Cc1ccc(CNCc2cccc3cn[nH]c23)c(OC2CCOC2)c1 (stereo not given)	3.326
Cc1ccc(C(=O)N2CCc3ccc(=O)n(CCN(C)C)c3CC2)o1.O=C(O)C(F)(F)F	-16.57
NC(=O)C1CCN(C(=O)Cc2cnc(-c3c(Cl)cccc3Cl)s2)CC1	65.47
O=S(=O)(Cc1nc(C2CC2)no1)c1ccccc1F	12.43
Cc1ccc(C)c(-n2cc(CN3CC[C@@H](O)C3)c(-c3ccccc3)n2)c1	85.17
Cc1nn(C)c2nc(-c3ccccn3)nc(NCCC3CCCN3C)c12 (stereo not given)	-21.22
COc1ccc(Cl)cc1CS(=O)(=O)Cc1nc(C2CC2)no1	45.18
